# Data as given in the supplement of paper PMC4166925.
# ± gives the standard deviation of the averaged measurements. In all, about 33,000 sequences were measured (“E-score (dimensionless, -0.5 to 0.5)”: median about -0.049, highest 2% from about 0.37 on). This excerpt belongs to a sample that is enriched for the highest values.
# Test system: T1, PmTbr T-box DNA-binding domain (GST fusion)
# T1 sequence: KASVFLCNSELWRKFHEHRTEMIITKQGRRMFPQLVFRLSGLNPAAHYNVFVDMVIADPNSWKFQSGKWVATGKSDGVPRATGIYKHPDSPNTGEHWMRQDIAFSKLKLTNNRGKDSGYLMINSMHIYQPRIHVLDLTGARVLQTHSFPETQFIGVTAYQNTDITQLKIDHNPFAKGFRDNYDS
# Experiment: PBM E-score of 8-mer (E-score (dimensionless, -0.5 to 0.5)); Tbr is Tbrain of the sea star Patiria miniata (Pm) or the sea urchin Strongylocentrotus purpuratus (Sp); higher = stronger binding preference
# Settings: the construct has about 5 more residues each side
# Description: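 Universal protein-binding microarray (Agilent AMADID 016060, 60-bp probes with a 35-bp variable region) incubated with 200 nM GST-fused Patiria miniata Tbr T-box DNA-binding domain (residues 272-466) in PBS pH 7.5. Scored for every ungapped 8-mer (given with its reverse complement) by the Universal PBM Analysis Suite as E-score (modified Wilcoxon-Mann-Whitney enrichment, range -0.5 to 0.5; >0.45 counts as bound) and Z-score of median probe intensity. Two replicate arrays (datasets 1 and 2).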
# 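Also: 200 nM protein in PBS on universal arrays averaged over duplicate arrays.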
row,Sequence,PBM E-score of 8-mer
1,GCGTGAAA,0.4552 ± 0.0024
2,ACGTGACT,0.0526 ± 0.086
3,CACAGCGA,0.0526 ± 0.053
4,ACGTGACA,0.385 ± 0.023
5,GACGCGAA,0.126 ± 0.066
6,AGTCATCG,-0.153 ± 0.0094
7,CGACTTGC,0.161 ± 0.025
8,GGTGACAC,0.4691 ± 0.0035
9,GTCACAGA,0.0466 ± 0.051
10,ACCAGGTG,0.369 ± 0.028
11,CTCGTCCC,-0.303 ± 0.016
12,CATCACAA,0.179 ± 0.006
13,ACACACAA,0.0649 ± 0.066
14,CGTACTGA,-0.105 ± 0.017
15,ATAGGTAC,-0.105 ± 0.041
16,CCCAGATA,-0.233 ± 0.14
17,CCGTGAAC,0.257 ± 0.04
18,AGACACCC,0.259 ± 0.023
19,GGGTGCCA,0.426 ± 0.011
20,TTGGGAAA,-0.102 ± 0.057
21,AGCTGGGC,-0.222 ± 0.056
22,CAGTGCGG,-0.0389 ± 0.1
23,CTAATAGC,0.0155 ± 0.017
24,CTGTCAAG,0.2006 ± 0.0012
25,GAACGCTA,0.0135 ± 0.049

row,Sequence,PBM E-score of 8-mer
1,TCACCCCA,0.277 ± 0.028
2,ATGACCAT,-0.23 ± 0.0083
3,CAAGTGCG,0.389 ± 0.015
4,CGTGCGAA,0.448 ± 0.0091
5,ATGGTGGC,0.271 ± 0.056
6,AAGGTGCT,0.441 ± 0.0066
7,CGCTAACC,0.256 ± 0.017
8,CCAACACC,0.443 ± 0.011
9,CAGGTAGC,-0.062 ± 0.011
10,ATAAACGG,-0.131 ± 0.087
11,CGTTCAAG,-0.177 ± 0.028
12,AAGGCCAT,-0.225 ± 0.0052
13,GCGCTAAA,0.394 ± 0.012
14,AATCACAG,0.0723 ± 0.038
15,ACCACCCT,0.0583 ± 0.021
16,ACCACCCG,0.189 ± 0.017
17,GATAGGCA,-0.121 ± 0.014
18,GGACACCA,0.0777 ± 0.029
19,CACACACC,0.428 ± 0.021
20,GTCACAAA,0.118 ± 0.066
21,CGGGCAAG,-0.0794 ± 0.036
22,CTTCTATA,-0.287 ± 0.067
23,GCGAGAAA,0.356 ± 0.034
24,GGGTGCTA,0.4326 ± 0.0028
25,CATAACAC,0.42 ± 0.0089

row,Sequence,PBM E-score of 8-mer
1,ACCAAAAA,-0.124 ± 0.021
2,CAGTTTAA,-0.0321 ± 0.037
3,CACAACAA,0.278 ± 0.0061
4,AATTCGAC,-0.0254 ± 0.029
5,ATACCTAA,0.0416 ± 0.058
6,ATGAGGTA,-0.093 ± 0.027
7,CCGTGCTA,0.263 ± 0.0013
8,AGGCGTAG,0.0703 ± 0.0097
9,CTGGCACA,0.241 ± 0.0048
10,AAACGGCA,0.0707 ± 0.068
11,GACACATA,0.322 ± 0.038
12,CGTACTTA,-0.115 ± 0.042
13,ACCTCCGA,0.253 ± 0.033
14,CATCAAAG,-0.0524 ± 0.035
15,CTCCATCA,0.123 ± 0.077
16,TGATCACA,0.20944 ± 9.2e-05
17,AACACGGT,0.133 ± 0.049
18,AGGCGTCG,0.353 ± 0.029
19,GTTCGAAA,-0.132 ± 0.091
20,CAGCCCTG,-0.294 ± 0.015
21,CCCACCCA,0.0945 ± 0.0051
22,CCTTTGGC,0.0109 ± 0.046
23,GAGTGTGA,0.4754 ± 0.0017
24,CCGACACA,0.37 ± 0.028
25,GCTTCACC,0.0106 ± 0.012

row,Sequence,PBM E-score of 8-mer
1,CGCCAAGC,0.0166 ± 0.082
2,TCGGTCCA,-0.365 ± 0.015
3,GCGTGCGA,0.285 ± 0.02
4,AATCGCGA,0.3771 ± 0.0028
5,ACACCTGC,0.461 ± 0.017
6,GGAGGAGA,-0.011 ± 0.0051
7,ATTAACAA,0.173 ± 0.14
8,ATGTCGAA,-0.0919 ± 0.073
9,ACGCGTTC,0.138 ± 0.014
10,ATAACGCC,0.237 ± 0.023
11,CTCACATA,0.0666 ± 0.017
12,CACCTATG,0.429 ± 0.011
13,ATACTTAA,-0.187 ± 0.096
14,GCAAACCC,-0.0342 ± 0.058
15,GGGTGACA,0.4543 ± 0.0023
16,CGGCGAAA,-0.1403 ± 0.00085
17,AGTGCGTA,0.146 ± 0.048
18,ACGAGGTC,-0.113 ± 0.027
19,GGCGAACA,0.0467 ± 0.018
20,GCGGTGCC,0.0932 ± 0.011
21,AAAACCTG,0.191 ± 0.063
22,CGTTCGCA,0.38 ± 0.037
23,AAGGTGAC,0.426 ± 0.011
24,AATGTGAT,0.258 ± 0.039
25,AGGGTATG,-0.218 ± 0.032

row,Sequence,PBM E-score of 8-mer
1,CACGCCAC,0.222 ± 0.04
2,AGAAGGTG,0.403 ± 0.0068
3,AGACACCA,0.2603 ± 0.00061
4,CAGGCGTA,-0.0498 ± 0.043
5,GGCACCCC,0.244 ± 0.03
6,AATCACAC,0.462 ± 0.0075
7,ATGTGTGC,0.219 ± 0.016
8,AATCTCAC,0.382 ± 0.0088
9,GCACTTAC,0.178 ± 0.015
10,CAGAGGTC,-0.0549 ± 0.0023
11,ACCCCCTG,0.0477 ± 0.028
12,CAACACCC,0.444 ± 0.015
13,ATAATGCC,-0.174 ± 0.081
14,AGTGTTGG,0.3857 ± 0.0032
15,ACAGATGA,0.00068 ± 0.05
16,CTGTCTTC,0.0449 ± 0.021
17,TCACACCA,0.48075 ± 0.00012
18,AACGTGCG,0.345 ± 0.029
19,ACAGGTGC,0.4412 ± 0.0022
20,CCCAGGGG,-0.162 ± 0.093
21,GGGGGCGA,0.01664 ± 0.00016
22,AGGAGGTC,-0.247 ± 0.02
23,CTTAACAA,0.201 ± 0.041
24,ACATGGTG,0.243 ± 0.0055
25,AGGCTCTG,-0.0891 ± 0.012

row,Sequence,PBM E-score of 8-mer
1,CCACAACA,0.203 ± 0.049
2,ACACATCT,0.325 ± 0.019
3,TTGCTAAA,0.241 ± 0.078
4,CGTGACAA,0.407 ± 0.025
5,CATTGGGG,-0.0156 ± 0.035
6,GGTGAACA,0.00576 ± 0.0094
7,TTGCCAAA,0.11 ± 0.066
8,ATGACACG,0.312 ± 0.017
9,CTACAGAG,-0.187 ± 0.022
10,AACACTGA,0.182 ± 0.069
11,ATGCCCAC,-0.186 ± 0.051
12,GGTGACGA,0.429 ± 0.013
13,AGTGGCAA,0.304 ± 0.039
14,CATTAAGG,-0.136 ± 0.13
15,CTCACACA,0.41 ± 0.0079
16,GCCACCCC,0.208 ± 0.0084
17,CACGACAC,0.314 ± 0.0061
18,AAGCGAAT,-0.167 ± 0.0081
19,ACTCACAC,0.4612 ± 0.00083
20,AGGCACCA,-0.171 ± 0.024
21,CCACCACC,0.107 ± 0.044
22,AAAGACAA,-0.172 ± 0.069
23,CGTGCTAC,0.185 ± 0.0064
24,CTTAAGGC,-0.0813 ± 0.065
25,CGAGTGCA,-0.0272 ± 0.087

row,Sequence,PBM E-score of 8-mer
1,AATCTTTA,-0.0517 ± 0.059
2,GGGCGTGA,0.429 ± 0.0092
3,ACGCGCGA,0.3693 ± 0.0027
4,ATGGGCTC,-0.154 ± 0.16
5,AGGCTGAA,-0.124 ± 0.018
6,ACATCGTA,-0.0767 ± 0.038
7,AAACTCTT,-0.11 ± 0.032
8,ACACCCCC,0.379 ± 0.017
9,ATGTGCCC,-0.0261 ± 0.068
10,AACACTCC,0.288 ± 0.029
11,GATGAAGA,-0.134 ± 0.051
12,CCATTAAA,-0.239 ± 0.0035
13,GAGTGTTA,0.385 ± 0.012
14,CCGTTAGA,0.0408 ± 0.021
15,ATGTCAGA,-0.162 ± 0.069
16,GGAGATTA,-0.0891 ± 0.063
17,AACCTCTC,-0.0958 ± 0.093
18,ACACCTCA,0.47047 ± 0.00026
19,GAACTACA,0.0281 ± 0.036
20,GCACCCCA,0.242 ± 0.0042
21,CCCTGGGA,-0.131 ± 0.0026
22,CGGTGACA,0.333 ± 0.0054
23,CTCGACAG,0.244 ± 0.018
24,ATCACTAG,0.0709 ± 0.015
